Experiment [1] has as its target Thyroid hormone receptor alpha (Rattus norvegicus) + Thyroid hormone receptor beta (Rattus norvegicus) (UniProt P18113+P63059). Put plainly: TOX21_TR_LUC_GH3_Antagonist_Followup: Tox21 GH3 Thyroid Hormone Receptor Antagonism Luciferase Follow-Up Assay (AID 2283942). On the procedure:
TOX21_TR_LUC_GH3_Agonist_Followup is a secondary assay for the TOX21_TR_LUC_GH3_Agonist assay. TOX21_TR_LUC_GH3_Agonist_Followup is a cell-based, single-readout assay that uses GH3, a rat pituitary gland cell line, with measurements taken at 28 hours after chemical dosing in a 1536-well plate.TOX21_TR_LUC_GH3_Antagonist_Followup is one of one assay component(s) measured or calculated from the TOX21_TR_LUC_GH3_Antagonist_Followup assay. It is designed to make measurements of luciferase induction, a form of inducible reporter, as detected with bioluminescence signals by CellTiter-Glo Luciferase-coupled ATP quantitation technology.Data from the assay component TOX21_TR_LUC_GH3_Antagonist_Followup was analyzed into 1 assay endpoint. This assay endpoint, TOX21_TR_LUC_GH3_Antagonist_Followup, was analyzed in the positive analysis fitting direction relative to DMSO as the negative control and baseline of activity. Using a type of inducible reporter, gain-of-signal activity can be used to understand changes in the reporter gene as they relate to the gene THRA and THRB in the GH3 cell line using a luciferase reporter. Furthermore, this assay endpoint can be referred to as a primary readout, because the performed assay has only produced 1 assay endpoint. This assay endpoint is designated followup because it was a confirmatory screen following the primary qHTS assay.
Cell Media Required: Growth (90% DMEM/F-12, 10% Fetal Bovine Calf Serum, 100U/ml Penicillin, 100 ug/ml Streptomycin), Assay (10ng/mL sodium selenite, 10 ug/mL humanapo-transferrin, 10 uM ethanolamine, 10 ug/mL insulin, 500 ug/mL bovine serum albumin (BSA))Assay Protocol: Cells were seeded at 1,500/well in 5 uL (agonist mode) and 4 uL (antagonist mode) of the assay medium in 1,536-well white/solid plates (Greiner Bio-One North America) using a Multi drop Combi (Thermo Fisher Scientific) dispenser. Chemical samples were serially diluted in DMSO, yielding 15 concentrations for testing. After 5-h incubationat 37C/5% carbon dioxide (CO2) for cell attachment, 23 nL of serially diluted compounds (yielding 92 uM to 5nM final assay concentration) and positive control (T3; agonist format), DMSO only (antagonist format) were transferred to the assay plates using a Pintool station (Wako). To screen compounds that antagonize T3-induced transactivation of TR, an extra 1 uL of T3 was added using a BioRAPTER Flying Reagent Dispenser (FRD; Aurora Discovery on the top of the cell/compound mixtures to achieve a final agonist concentration of 1.0 nM.The assay plates were in cubated at 37C/5% CO2 for 24 h. For the luciferase reporter gene assay, 5 uL/well (agonist format) and 4 uL/well (antagonist format) ONE-Glo reagent (Promega Corporation) was added using an FRD and after 30-min incubation at room temperature, the luminescence intensity was measured using a ViewLux plate reader. Data were expressed as relative fluorescence units (cell viability assay) and relative luminescence units (luciferase reporter assay).

The target of experiment [2] is THRA (gene 7067) (UniProt P10827). The experiment in a line: TOX21_TRA_COA_Antagonist_Followup_ratio: Tox21 Thyroid Hormone Receptor alpha Antagonism through Coactivator Recruitment Follow-Up Assay, Ratio (AID 2283953). In short, it runs like this:
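This follow-up to the GH3 luciferase screen checks specificity in a cell-free format. It measures SRC-2 coactivator peptide binding to TRα LBD by TR-FRET and scores loss of ratio signal relative to DMSO.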

The target of experiment [3] is THRB (gene 7068) (UniProt P10828). Put plainly: TOX21_TRB_BLA_Antagonist_Followup_ratio: Tox21 Thyroid Hormone Receptor beta Antagonism Beta-lactamase (BLA) Follow-Up Assay, Ratio (AID 2283958). In short, it runs like this: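 GAL4-DBD/human TRβ-LBD fusion in GeneBLAzer UAS-bla HEK293T cells, 3,000 cells/well in phenol red-free DMEM with 2% charcoal-stripped FBS; compounds at 11 concentrations in triplicate, 18 h at 37C. CCF4-AM substrate 2 h, 460:530 nm ratio relative to DMSO.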

The nature of experiment [4]: TOX21_TRB_BLA_Antagonist_Followup_viability: Viability Assessment in the Tox21 Thyroid Hormone Receptor beta Antagonism Beta-lactamase (BLA) Follow-Up Assay (AID 2283961). In short, it runs like this:
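In the same wells as the reporter read, cell health was gauged by CellTiter-Glo ATP luminescence, with signal loss indicating reduced viability. Cells had been exposed to test compounds for 18 h.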

The target in experiment [5] is THRB (gene 7068) (UniProt P10828). Put plainly: TOX21_TRB_COA_Antagonist_Followup_ratio: Tox21 Thyroid Hormone Receptor beta Antagonism through Coactivator Recruitment Follow-Up Assay, Ratio (AID 2283967). The essentials: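 Cell-free TR-FRET: GST-TRb LBD (5.0 nM) with fluorescein-SRC-2 peptide (200 nM) and Tb anti-GST antibody (2 nM), 0.10% BSA. 520:495 nm emission ratio normalized to DMSO (0%) and T3 (100%).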

Experiment [6] can be described thus: TOX21_PR_LUC_Followup_Agonist_viability: Viability Assessment in the Tox21 HEK293 Progesterone Receptor (PR) Agonism Luciferase Follow-Up Assay (AID 2283941).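 Also: loss of signal means cytotoxicity so actives lower viability.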 In short, it runs like this: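 HEK293-PR-A-luc cells, pre-cultured 5 days in 10% charcoal-stripped FBS, were seeded at 3,000 cells/well, rested 5 h at 37C, then given compound in DMSO for 16 h at 37C. Cellular ATP was read by CellTiter-Glo luminescence; signal loss indicates cytotoxicity.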

Experiment [7] concerns the target THRA (gene 7067) (UniProt P10827). The experiment in a line: TOX21_TRA_COA_Agonist_Followup_ratio: Tox21 Thyroid Hormone Receptor alpha Agonism through Coactivator Recruitment Follow-Up Assay, Ratio (AID 2283948; active = hit-call score of the fitted dose curve at least 0.9, where 1 is the maximum; inactive = score below 0.9). In short, it runs like this:
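Agonist-mode biochemical TR-FRET with TRα LBD and SRC-2 coactivator peptide; activity expressed as percent of T3 response over DMSO baseline.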

The target of experiment [8] is THRB (gene 7068) (UniProt P10828). The experiment in a line: TOX21_TRB_COA_Agonist_Followup_ratio: Tox21 Thyroid Hormone Receptor beta Agonism through Coactivator Recruitment Follow-Up Assay, Ratio (AID 2283963; active = hit-call score of the fitted dose curve at least 0.9, where 1 is the maximum; inactive = score below 0.9). In short, it runs like this: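 GST-TRb LBD 5.0 nM + 0.10% BSA + cpd; add fluorescein-SRC-2 200 nM / Tb anti-GST Ab 2 nM; TR-FRET ex 340, em 520:495; norm DMSO 0%, T3 100%.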

The target of experiment [9] is Retinoic acid receptor RXR-alpha (Homo sapiens) (UniProt P19793). The experiment in a line: TOX21_TR_RXR_BLA_Agonist_Followup_ratio: Tox21 Thyroid Hormone Receptor beta Retinoid X Receptor alpha (RXRa) Agonism Beta-lactamase (BLA) Follow-Up Assay, Ratio (AID 2283968). The essentials:
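RXRa-UAS-bla HEK293T cells (GAL4 beta-lactamase reporter) were treated with compounds at 11 concentrations in triplicate for 16 h at 37C/5% CO2, then loaded with CCF4-AM substrate for 2 h at room temperature; activity is the 460:530 nm ratio versus DMSO baseline.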

Experiment [10] deals with THRB (gene 7068) (UniProt P10828). Put plainly: TOX21_TRB_BLA_Agonist_Followup_ratio: Tox21 Thyroid Hormone Receptor beta Agonism Beta-lactamase (BLA) Follow-Up Assay, Ratio (AID 2283954). From the text:
The GeneBLAzer TRb-UAS-bla HEK293T assay kit for human TRb (ThermoFisherScientific Catalog No. K1684) was used as a secondary assay for specificity (TRb-bla). This assay contained the ligand-binding domain (LBD) of the human TRb fused to the DNA-binding domain of GAL4 stably integrated in the GeneBLAzer UAS-bla HEK293Tcell line. The reporter gene, b-lactamase, is under the transcriptional control of a UAS that binds the GAL4 DNA-binding domain. A cell viability assay was run in parallel for these cells as well using the CellTiter-Glo viability assay kit.TOX21_TRB_BLA_Agonist_Followup_ratio is an assay readout measuring reporter gene via receptor activity and designed using inducible reporter (beta lactamase induction) detected with GAL4 b-lactamase reporter gene. The signal is derived from the ratio of cleaved (ch2) to uncleaved (ch1) reporter gene substrate used as the measure of target activity.Data from the assay component TOX21_TRB_BLA_Agonist_Followup_ratio was analyzed into 1 assay endpoint. This assay endpoint, TOX21_TRB_BLA_Agonist_Followup_ratio, was analyzed in the positive analysis fitting direction relative to DMSO as the negative control and baseline of activity. […] Furthermore, this assay endpoint can be referred to as a primary readout, because this assay has produced multiple assay endpoints and this ratio serves a reporter gene function to understand target activity. […]

Results filed as inconclusive are left out. Calls of active or inactive are those of the source. The calls were made as follows, unless noted: active = hit-call score of the fitted dose curve at least 0.9, where 1 is the maximum; inconclusive = response in the unintended direction; inactive = score below 0.9.

Among the data in PubChem BioAssay (EPA / NIEHS) are AC50 and outcome values, retold here.

Sequence of THRB (gene 7068) (P10828 whole entry, looked up, the tested form may be a part): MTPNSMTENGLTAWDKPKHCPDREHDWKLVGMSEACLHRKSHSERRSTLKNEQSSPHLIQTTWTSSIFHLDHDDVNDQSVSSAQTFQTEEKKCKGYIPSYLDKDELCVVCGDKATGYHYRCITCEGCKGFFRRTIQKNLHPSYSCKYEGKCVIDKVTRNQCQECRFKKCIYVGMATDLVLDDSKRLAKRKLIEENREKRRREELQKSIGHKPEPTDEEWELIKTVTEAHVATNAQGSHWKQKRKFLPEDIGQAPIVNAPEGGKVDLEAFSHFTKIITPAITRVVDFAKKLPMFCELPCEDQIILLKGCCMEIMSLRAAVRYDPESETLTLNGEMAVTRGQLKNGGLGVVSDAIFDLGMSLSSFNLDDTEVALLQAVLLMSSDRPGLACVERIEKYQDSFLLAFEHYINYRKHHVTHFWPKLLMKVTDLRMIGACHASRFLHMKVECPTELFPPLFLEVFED
Sequence of THRA (gene 7067) (P10827 whole entry, looked up, the tested form may be a part): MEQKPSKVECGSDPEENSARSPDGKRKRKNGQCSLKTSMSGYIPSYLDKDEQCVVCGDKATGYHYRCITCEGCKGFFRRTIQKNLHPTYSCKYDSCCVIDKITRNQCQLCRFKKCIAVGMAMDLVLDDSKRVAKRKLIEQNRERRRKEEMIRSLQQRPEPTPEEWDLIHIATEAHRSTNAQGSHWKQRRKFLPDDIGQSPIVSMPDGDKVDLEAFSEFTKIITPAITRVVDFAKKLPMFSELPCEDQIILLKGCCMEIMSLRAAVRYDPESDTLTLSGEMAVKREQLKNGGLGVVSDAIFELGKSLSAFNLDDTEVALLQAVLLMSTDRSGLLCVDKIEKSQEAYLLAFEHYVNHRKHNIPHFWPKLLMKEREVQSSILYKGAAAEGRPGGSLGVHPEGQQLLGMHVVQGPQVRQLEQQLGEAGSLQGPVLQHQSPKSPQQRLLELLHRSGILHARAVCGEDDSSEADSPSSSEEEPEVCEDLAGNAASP
Sequence of Retinoic acid receptor RXR-alpha (Homo sapiens) (P19793 whole entry, looked up, the tested form may be a part): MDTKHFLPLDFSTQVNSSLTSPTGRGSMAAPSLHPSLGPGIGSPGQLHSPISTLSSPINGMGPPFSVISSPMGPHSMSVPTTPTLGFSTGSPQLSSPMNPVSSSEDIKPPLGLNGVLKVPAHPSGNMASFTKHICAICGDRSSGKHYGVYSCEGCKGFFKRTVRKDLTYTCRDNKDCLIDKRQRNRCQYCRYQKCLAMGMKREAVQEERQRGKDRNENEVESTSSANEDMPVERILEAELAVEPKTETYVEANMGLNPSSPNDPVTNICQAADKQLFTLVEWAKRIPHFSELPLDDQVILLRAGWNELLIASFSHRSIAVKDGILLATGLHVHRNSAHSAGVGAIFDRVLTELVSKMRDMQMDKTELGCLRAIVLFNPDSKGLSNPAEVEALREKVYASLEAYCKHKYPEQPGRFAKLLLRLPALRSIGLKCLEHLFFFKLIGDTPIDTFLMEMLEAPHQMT

Consider `Oc1ccc(Cl)cc1Cc1cc(Cl)ccc1O`, for which the AC50 in experiment [1] was 18.7 µM (active); with THRB (gene 7068) [3], 38.3 µM (active); in experiment [4] it was 23.5 µM (active); with THRB (gene 7068) [5], 38.3 µM (active). Besides, the outcome with THRA (gene 7067) [2] was inactive.

Consider `Nc1ccc(-c2ccc(F)cc2)cc1`, for which the compound was classed as inactive in experiment [6].

`C#CC1(O)CC[C@H]2[C@@H]3CCC4=CCCC[C@@H]4[C@H]3CC[C@@]21C` (stereo partly specified): the half-maximal activity concentration (AC50) in experiment [6] was 72.7 µM (active).

On to `CCC(=O)Oc1ccc(/C(CC)=C(\CC)c2ccc(OC(=O)CC)cc2)cc1`, for which the result in experiment [6] was inactive.

As to `C[Si](C)O[Si](C)(C)O[Si](C)(C)O[Si](C)C`, the result (in the experiment with THRA (gene 7067) [7]; in the experiment with THRB (gene 7068) [8]; in experiment [9]) was inactive.

Consider `COc1ccc(C(Cl)=C(c2ccc(OC)cc2)c2ccc(OC)cc2)cc1`, for which the compound was called inactive (in experiment [6]; in experiment [1]; with THRB (gene 7068) [3]; in [4]).

As for `c1cc(N(CC2CO2)CC2CO2)ccc1OCC1CO1` (stereo unspecified), the AC50 in experiment [1] is 60.9 µM (active). The result (in the experiment with THRA (gene 7067) [2]; with THRB (gene 7068) [3]; in [4]; with THRB (gene 7068) [5]) was inactive.

Turning to `CC(C)(c1cc(Br)c(OCCO)c(Br)c1)c1cc(Br)c(OCCO)c(Br)c1`, the compound was classed as inactive in experiment [6].

In the case of `C[C@]12C=CC(=O)C=C1CC[C@@H]1[C@@H]2[C@@H](O)C[C@@]2(C)[C@H]1CC[C@]2(O)C(=O)CO`, in [6], the compound was classed as inactive.

On to `N=c1ccn2c(n1)O[C@H]1[C@H](O)[C@@H](CO)O[C@H]12`, for which the result (in experiment [1]; in the experiment with THRB (gene 7068) [3]; in experiment [4]; with THRB (gene 7068) [5]) was inactive.

Take `COCc1c(C(C)C)nc(C(C)C)c(/C=C/[C@@H](O)C[C@@H](O)CC(=O)O)c1-c1ccc(F)cc1`: the outcome (in [1]; with THRA (gene 7067) [2]; in the experiment with THRB (gene 7068) [3]; in experiment [4]; with THRB (gene 7068) [5]) was inactive.

On to `CC(=O)[C@H]1[C@H](C#N)C[C@H]2[C@@H]3CC=C4C[C@@H](O)CC[C@]4(C)[C@H]3CC[C@@]21C`, for which, in experiment [6], the compound was called inactive.

For `CCOC(=O)c1ccccc1C(=C1C=C(Br)C(=O)C(Br)=C1)c1cc(Br)c(O)c(Br)c1`, the compound was classed as inactive in experiment [6].

Take `CCCCCCC(O)CO` (stereo unspecified): the outcome (in the experiment with THRA (gene 7067) [7]; with THRB (gene 7068) [10]; with THRB (gene 7068) [8]; in [9]) was inactive.

Take `Cc1ccc(C(C)c2ccc(C)c(C)c2)cc1C`: the result in experiment [6] was inactive.

As for `NC(CO)(CO)CO`, the half-maximal activity concentration (AC50) in the experiment with THRA (gene 7067) [7] was 40.6 µM (active). The result (with THRB (gene 7068) [10]; with THRB (gene 7068) [8]; in experiment [9]) was inactive.

With `Cc1oncc1C(=O)Nc1ccc(C(F)(F)F)cc1`, the result (with THRA (gene 7067) [2]; in the experiment with THRB (gene 7068) [3]; in experiment [4]; in the experiment with THRB (gene 7068) [5]) was inactive.

As usually defined, the AC50 is the concentration at which the activity in the assay is half-maximal.
